# In all, about 91,000 compounds went through this assay and about 130 (0.14%) were called active. Entries that show only a call come without a potency. About 3% were inconclusive and are not listed. Calls follow the shape of the dose curve; as a rule, active = well fitted inhibition curve with a large enough effect; inconclusive = small, poorly fitted or top-dose-only effect; inactive = flat fitted curve, though single readings scatter. Many of the other results were omitted from the sample, so actives are more common in it than they were.
# System: Uracil-DNA glycosylase
# Assay: Primary qHTS assay for inhibitors of Activation Induced Cytidine Deaminase (AID): UDG Counterscreen signal; also: nearly all actives have a fitted effect of over 65% in size
# Conditions: FRET deamination/UDG coupled assay, UDG read, 4 h; series mostly up to 115 µM
# Text: Assay Provider (PI) Patricia Gearhart Ph.D.
# National Institute on Aging
# National Institute of Health (NIH), Bethesda, MD
# Assay Provider (PI) Rahul Kohli Ph.D.
# Perelman School of Medicine
# University of Pennsylvania, Philadelphia, PA
# Activation-Induced Deaminase (AID) is a cytosine deaminase which converts cytosine into uracil within stretches of ssDNA. The presence of uracil in DNA initiates a cascade of mutagenic DNA repair to introduce point mutations and DNA double strand breaks. Specific targeting of AID to the immunoglobulin heavy chain loci (Igh) promotes mutagenesis in the antibody variable region for somatic hypermutation (SHM) or switch regions leading to class switch recombination (CSR). However, AID also plays a role in accumulating unnecessary mutations across the genome. Mis-targeting of AID results in the initiation of tumor development and leads to greater drug resistance among cancer cells when continually expressed. To identify an AID inhibitor, a small molecule library will be screened in collaboration with NCATS core facility at NIH. To confirm biological function, inhibitors will be examined in an in vitro murine B-cell activation assay and subsequent secondary validation screens. Top molecules will be further screened to identify inhibitory efficacy against a wild type primary splenocytes assay. Using these approaches, we hope to identify a small molecule with great efficacy and low toxicity for use as a molecular probe to further characterize AID's intricacies, or even as a therapeutic.
# A FRET based analysis of cytosine deamination, was developed to identify potential inhibitors of AID catalytic activity. This screen has two signal output, Read 1 evaluates the AID inhibition response. The second readout (Read 2) evaluates UDG response and is uses as a counterscreen to exclude false positive inhibitors. Inhibition in AID and inactivity in the UDG signal is the desired outcome for this assay.
# SEQUENCE No. (e.g., 1, 2, 3, etc.); […] (e.g., Cells, Incubation, Reagent, etc.); VALUE; DESCRIPTION
# 1a; Reagent; 3 uL; [4/3x] 1 uM AID/2.67 U/mL UDG
# 1b; Reagent; 3 uL; 2 U/mL UDG
# 1c; Reagent; 3 uL; 1 uM AID
# 2a; Compound; 46 nL; Follow-up plates (0.64 uM - 10 mM)
# 2b; Control; 46 nL; ATA ([…] - 10 mM)
# 3; Time; 10 min; incubation at room temperature
# 5; Time; 4 hr; incubation at room temperature
# 6; Reagent; 4 uL; [2x] 250 mM NaOH
# 7; Time; 15 sec; centrifuge at 1000 rpm
# 8; Time; 30 min; incubation at room temperature
# 9a; Detection; fluorescence (Read 1: AID); EnVision (PerkinElmer) plate reader, 540 excitation and 590 emission filters
# 9b; Detection; fluorescence (Read 2: UDG); EnVision (PerkinElmer) plate reader, 560 excitation and 665 emission filters
# NOTES (numbers refer to sequence above)
# 1a; Reagents were dispensed in a medium-binding black solid-bottom Greiner plates (789176F) using a BioRptr liquid dispenser. Dispense 3 uL of [4/3x] 1 uM AID (provided by Kohli lab) and [4/3x] 2 U/mL UDG (NEB M0280L) into columns 1, 2, 5 to 48.
# 1b; Dispense 3 uL of [4/3x] 2 U/mL UDG into column 3.
# 1c; Dispense 3 uL of [4/3x] 1 uM AID into column 4.
# 2a; Compound (7-points [uM] (0.64; 3.2; 16; 80; 400; 2,000; 10,000; 20,000) double pin-transferred (Dip Factor = 2) using the Kalypsys (Wako USA) pintool equipped with a 1536 pinhead for a final concentration range of 7.32 nM - 114 uM.
# 2b; 10 mM Aurintricarboxylic Acid (Sigma A1895) (ATA, 8-point, n = 2, 1:2.5 dilution in column 2) double pin-transferred (Dip Factor = 2) using the Kalypsys (Wako USA) pintool equipped with a 1536 pinhead for a [final] range of 186 nM - 114 uM.
# 3; Room temperature incubation.
# 4; Dispense 1 uL of substrate mixture from the Kohli lab [4x] […] DJC20 and [4x] 250 nM DJC23 into columns 1 to 48 .
# 5; Room temperature incubation.
# 6; Dispense 4 uL of substrate mixture [2x] 250 mM NaOH into columns 1 to 48.
# 7; Centrifugation step to remove bubbles.
# 8; Room temperature incubation
# 9a; Fluorescence signal (column label AID) was read using the EnVision plate reader. […]
# Potency is read from the fitted curve at half-maximal effect.
row,SMILES,Potency
1,CC1(C)Cc2c(sc(NC(=O)C(N)=O)c2C#N)CO1,inactive
2,Cn1c(=O)c2c(ncn2CC(=O)OCc2ccccc2F)n(C)c1=O,inactive
3,CC(C)(C)C(=O)Nc1ccc(-c2csc(N)n2)cc1,inactive
4,Cc1ccccc1C(=O)c1cc2ccccc2o1,inactive
5,Cc1cccc(NS(=O)(=O)c2ccc(C)c(C(=O)NCC(c3ccccc3)N(C)C)c2)c1 (stereo not drawn),inactive
6,COc1ccc(C(=O)COC(=O)C(C)Oc2ccc(F)cc2)cc1OC (stereo not drawn),inactive
7,Oc1ccc(Cl)cc1C=NCc1ccc(F)cc1Cl,inactive
8,CCC(Sc1nc2nccnc2c(=O)n1Cc1ccc(OC)cc1)C(=O)NCc1ccc(C)cc1 (stereo not drawn),inactive
9,CN(/C=C/C(=O)C(F)(F)F)C1(c2ccccc2Cl)CCCCC1=O (stereo not drawn),inactive
10,O=C(Nc1ccc2nc(SCC(=O)N3CCCc4ccccc43)sc2c1)c1ccc(F)cc1,inactive
11,CCc1nnc(SCC(=O)Nc2ccc(Cl)c(Cl)c2)n1-n1cccc1,inactive
12,COc1ccc(CCN2CNc3c(c(=O)[nH]c(=O)n3-c3ccccc3Cl)C2)cc1OC,inactive
13,Cc1ccccc1NC(=O)/C(C#N)=C/c1ccc(OC(=O)c2ccccc2)cc1,inactive
14,O=C(O)C(Sc1ccc2ccccc2n1)c1ccccc1 (stereo not drawn),inactive
15,CCCc1c(C(=O)OCC)nnc2c(-c3ccc(Cl)cc3)c(C)nn12,inactive
16,COc1ccc2c(c1)c(N1CCCC1=O)c(C(=O)Nc1ccc(OC)c(Cl)c1)n2C,inactive
17,CCCCNc1nc2c(c(=O)[nH]c(=O)n2C)n1CC(O)COC(C)C (stereo not drawn),inactive
18,O=C(CSc1nc2ccccc2nc1Cc1ccccc1)N1CCCCC1,inactive
19,N#Cc1cccc(C(=O)OCc2cccnc2)c1,inactive
20,CCN(Cc1cccs1)C(=O)CC1CC2CCC1C2 (stereo not drawn),inactive
21,O=C(COc1cc(Cl)c(Cl)cc1Cl)Nc1ccc2oc(-c3ccncc3)nc2c1,inactive
22,CN(Cc1ccc2c(c1)OCCO2)CC(O)COc1ccccc1C(C)(C)C (stereo not drawn),inactive

row,SMILES,Potency
1,NCCOc1cccc(C(F)(F)F)c1,inactive
2,COc1ccccc1C(=O)Nc1ccc(O)c(-c2nc3ccccc3o2)c1,inactive
3,COc1ccc(NS(=O)(=O)c2ccc(N3C(=O)C(C)CS3(=O)=O)cc2)cc1Cl (stereo not drawn),inactive
4,COC(=O)c1c(C)[nH]c(C(=O)CSc2nncs2)c1C,inactive
5,NCc1ccc(CN2CCCCCCC2)cc1,inactive
6,CC(C)CCNC(=O)COC(=O)c1cc(-c2ccco2)nc2ccccc12,inactive
7,COc1ccc(NS(=O)(=O)c2cc3c4c(c2)CC(=O)N4CCC3)cc1Cl,89.1 µM (active)
8,CCNc1nc(-c2cccs2)nc2ccccc12,inactive
9,CN(Cc1ccsc1)C(=O)CCc1cccs1,inactive
10,COc1ccc(Cl)cc1COc1ccccc1C#N,inactive
11,COc1cc(C(=O)Nc2ncccc2C)cc(Cl)c1OC(C)C,inactive
12,N#Cc1ccc(CCC(=O)NCc2ccc(F)cc2)cc1,inactive
13,Cc1ccc(-c2cnc3ccccc3n2)c(C)c1,inactive
14,CCCN1C=NS(=O)(=O)c2cc(C(=O)NC(C)(C)C)ccc21,inactive
15,CN(C)C1(c2nnnn2-c2cccc(C(F)(F)F)c2)CCCC1,inactive
16,CS(=O)(=O)Cc1cccc(C(=O)NCc2ccccc2F)c1,inactive
17,CCC(NC(=O)C1CC1)c1ccccc1 (stereo not drawn),inactive
18,CCc1ccc(N(CC)C(=O)CCn2cnc3onc(-c4ccc(F)cc4)c3c2=O)cc1,89.1 µM (active)
19,OC(Cc1c[nH]c2ccccc12)(c1ccccc1)c1ccccc1,inactive
20,Cc1nc2ccc(C(=O)NCC(=O)NCC(F)(F)F)cc2nc1C,inactive
21,Cc1ccc(-c2nnc(SCC(=O)Nc3cc(C)on3)n2C2CC2)cc1,inactive
